# Compound activity from PubChem.
# Shown are actives, neighbours in structure and some others; about 3.4% of the full set was active somewhere.
# sPLA2-III inh: human group III sPLA2 inhibitors, primary screen, biochemical, QFRET, BODIPY PC-A2 liposome substrate; actives 0.56% (n = 370,000); QFRET BODIPY PC-A2 liposome hydrolysis, fluorescence; inhibition, % at 12.2 µM; Group 3 secretory phospholipase A2 (Homo sapiens), Q9NZ20;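 active = inhibition above mean plus 3 SD of compounds lying within the high and low control bounds, cut at about 19% in these data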;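 note: 0% = median of test compound wells and 100% = no enzyme DMSO wells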
# Target sequence (Q9NZ20 whole entry, looked up): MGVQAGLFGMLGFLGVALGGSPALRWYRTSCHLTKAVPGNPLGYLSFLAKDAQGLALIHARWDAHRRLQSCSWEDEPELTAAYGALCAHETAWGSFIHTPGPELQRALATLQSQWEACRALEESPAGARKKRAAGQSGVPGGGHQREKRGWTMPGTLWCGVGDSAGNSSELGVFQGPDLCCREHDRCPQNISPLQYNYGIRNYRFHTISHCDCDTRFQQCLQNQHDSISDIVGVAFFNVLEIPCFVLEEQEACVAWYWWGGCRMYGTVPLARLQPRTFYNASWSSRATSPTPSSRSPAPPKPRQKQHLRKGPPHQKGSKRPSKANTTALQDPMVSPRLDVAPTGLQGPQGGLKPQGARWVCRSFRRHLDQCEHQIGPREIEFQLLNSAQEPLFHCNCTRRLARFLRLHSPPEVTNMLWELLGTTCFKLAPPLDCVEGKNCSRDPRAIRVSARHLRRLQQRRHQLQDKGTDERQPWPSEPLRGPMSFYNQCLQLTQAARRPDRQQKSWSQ
# PLCg1 inh: PLC-gamma1 enzyme inhibitors, primary screen, biochemical, fluorescence, purified enzyme | 1-phosphatidylinositol 4,5-bisphosphate phosphodiesterase gamma-1 (Homo sapiens), P19174 | fluorogenic substrate | inhibition, % at 12.2 µM | actives 0.84% (n = 370,000) | AID 720700, 2013; in the data active = inhibition above about 9.5%
# ADAM10 inh: human ADAM10 inhibitors, primary screen, biochemical, QFRET, HTS; actives 0.62% (n = 370,000); inhibition, % at 7 µM; recombinant ADAM10, EDANS/DABCYL FRET peptide cleavage, 3 h;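 active = inhibition above a per-campaign cutoff equal to the mean of compounds falling between control-based bounds plus 3 SD, cut at about 20% in these data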;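 note: 0% = DMSO wells while the 100% control is not disclosed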
# KLK7 zymogen act: proKLK7 zymogen activators, primary screen, biochemical, fluorescence intensity; Kallikrein-7 (Homo sapiens), P49862; purified proKLK7, EDANS-DABCYL substrate fluorescence; 100% is mature enzyme control, 0% vehicle; activation, % at 7 µM; actives 0.9% (n = 370,000);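 active = activation above the mean of all tested compounds plus 3 SD, computed per campaign excluding outliers beyond control limits, cut at about 13% in these data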
# ADAM17 inh: ADAM17 inhibitors, primary screen, biochemical, QFRET; recombinant ADAM17, EDANS/DABCYL FRET peptide cleavage; inhibition, % at 6.95 µM; actives 0.83% (n = 370,000);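 active = inhibition above the mean of compounds lying between control limits plus 3 SD, set per campaign, cut at about 8.5% in these data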;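 note: 0% = DMSO-only wells as the low control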
# PLCb3 inh: human PLC-beta3 inhibitors, primary screen, biochemical, fluorescence. 1-phosphatidylinositol 4,5-bisphosphate phosphodiesterase beta-3 (Homo sapiens), Q01970. Purified PLC-beta3, fluorogenic substrate. inhibition, % at 12.2 µM. actives 0.18% (n = 370,000). AID 720704, 2013; in the data active = inhibition above about 11%;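 note: 0% = median of compound wells on plate and 100% = full blocker control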
# hGIII sPLA2 conf: human group III sPLA2 inhibitors, confirmation, biochemical, QFRET, triplicate | inhibition, % at 12.2 µM | AID 743280, 2014 | shares compounds with sPLA2-III inh | actives 34% (n = 2,000) | recombinant hGIII-sPLA2, BODIPY PC-A2 QFRET fluorescence;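 active = mean inhibition across triplicates above the hit cutoff set in the earlier primary screen, cut at about 19% in these data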;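 note: 0% = enzyme with DMSO and 100% = DMSO wells lacking enzyme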
# BODIPY interf: 535nm fluorescence optical interference, confirmation, artefact control for HGIII-sPLA2 inhibitor project, biochemical, QFRET; shares compounds with sPLA2-III inh; BODIPY FL product fluorescence interference; inhibition, % at 12.2 µM; actives 8.5% (n = 2,000);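 active = average inhibition above the solvent-only control mean plus 3 SD, cut at about 6% in these data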;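 note: 0% = DMSO with substrate plus product and 100% = DMSO with substrate alone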
# 535nm interf DR: 535nm fluorescence optical interference, dose response, artefact control for HGIII-sPLA2 inhibitor project, biochemical, QFRET; 240 tested, under 10 active; shares compounds with sPLA2-III inh; BODIPY FL product fluorescence interference, cell-free; AID 743455, 2014; IC50, µM;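 active = IC50 at or below 10 µM; inactive = IC50 above 10 µM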
# * = called active by the depositor; . = not tested or not shown; ! = a repeat was not active.
SMILES,sPLA2-III inh,PLCg1 inh,ADAM10 inh,KLK7 zymogen act,ADAM17 inh,PLCb3 inh,hGIII sPLA2 conf,BODIPY interf,others
Cc1n[nH]c(=S)n1/N=C/c1ccccc1OCc1ccc(Cl)cc1Cl,19.5*,1.0,-5.2,0.5,-5.6,0.6,17.4,4.8,
CCCCNC(=S)Nc1ccc2cn[nH]c2c1,21.2*,-1.2,1.7,-0.7,-3.1,0.9,6.2,-1.1,
Cc1ccc(/C=N/n2c(COc3ccccc3)n[nH]c2=S)o1,19.9*,-2.6,14.8,-0.7,2.1,-1.7,24.7*,2.7,
Cc1ccc2c(c1)c1c(n2CC(O)CNC2CCCC2)CCCC1 (centres undefined),20.1*,2.5,-5.8,0.4,-2.6,-4.7,6.4,-28.7,
CCOc1ccccc1/C=N/n1c(COc2ccccc2)n[nH]c1=S,22.6*,6.6,11.8,0.1,1.2,-1.7,19.2*,6.9*,
COc1cc(/C=C2\SC(N)=NC2=O)ccc1OCC(=O)Nc1ccccc1C,1.3,-4.1,-13.5,-9.4,-1.7,-8.7,.,.,
Cc1ccccc1Nc1nc(N)nc(CN2CCN(C(=O)c3ccccc3)CC2)n1,2.0,0.8,-6.9,-0.6,-1.2,-0.3,.,.,
C=CCn1c(O)c(N=NC(=S)Nc2ccccc2F)c2cc(S(=O)(=O)N3CCOCC3)ccc21,21.2*,4.4,7.5,-1.1,8.2,-4.8,26.1*,-11.2,
COc1ccc(C)cc1NC(=O)CCCN1C(=S)NC(C)(C)CC1C (centres undefined),23.6*,-0.6,-7.2,0.2,-5.1,-3.6,8.7,-3.3,
COc1cccc(-c2nnc(SCC(=O)Nc3cccc4ccccc34)n2Cc2ccco2)c1,-12.2,4.5,7.4,0.0,6.1,-5.5,.,.,
COC(=O)c1cccc(-n2c(C)cc(O)cc2=O)c1,3.5,-0.4,-9.3,0.1,-2.0,1.1,.,.,
COc1ccccc1NC(=S)NNC(=O)c1nn(C)c(C)c1Br,44.4*,-0.4,-0.7,-0.9,3.8,-5.8,28.8*,5.5,535nm interf DR=>122
Cc1cc(C)cc(NC2=CC(=O)CC(c3ccco3)C2)c1 (centres undefined),1.3,-12.8,-6.1,-0.3,-2.4,-11.7,.,.,
O=C(N=c1ccn(-c2nc3ccccc3nc2NS(=O)(=O)c2ccccc2)cc1)c1ccccc1Cl,-19.8,-57.8,5.4,1.8,-5.5,-83.3,.,.,
CC(C)CC(N)c1csc(NC(=O)Nc2ccccc2C(C)C)n1 (centres undefined),22.5*,3.4,-17.0,-0.5,-3.3,1.4,3.4,-21.1,
CCc1ccc(NC(=S)Nc2ccc3cn[nH]c3c2)cc1,19.3*,-6.9,-41.1,-0.7,-17.6,-5.7,10.7,-5.5,
CC(C)C(N)c1csc(NC(=O)Nc2cccc(Cl)c2)n1 (centres undefined),22.4*,3.7,-12.2,-0.7,-8.7,2.0,8.4,-9.1,
O=S(=O)(NC1CCCCC1Sc1ncccn1)c1ccc(Cl)cc1 (centres undefined),-4.5,-3.2,-3.3,0.5,1.3,3.4,.,.,
CC1CCCN(S(=O)(=O)c2cc3c4c(c2)CCN4C(=O)CC3)C1 (centres undefined),0.2,-2.7,3.0,-0.3,-1.4,-3.2,.,.,
O=C(CN(Cc1cccs1)S(=O)(=O)c1ccc(S(=O)(=O)N2CCCCC2)cc1)Nc1ccccc1,20.9*,3.6,-4.6,-0.2,-2.9,1.3,-2.1,0.4,
COC(OC)C(C)NC(=O)NC(=O)c1ccccc1Cl (centres undefined),2.5,1.5,-2.3,0.6,-1.0,-5.5,.,.,
CC1(C)CC(=O)C=C(C2CC2)C1=O,1.0,0.7,0.6,0.3,0.1,1.5,.,.,
FC(F)(F)c1cccc(NC(=S)NCc2ccccn2)c1,13.9,-0.3,7.5,-0.3,0.8,1.3,.,.,
